Measurements reported in PubChem BioAssay (NCI).
This is part of a sample that, as a whole, favours compounds with a hit. Of some 83,000 tested, about 20% had one in any assay.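 Single-dose data. Exposure time 48 hours. Values below 10 considered active.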 Active and inactive are the calls of the source.

What was measured:
Assay in all cases: NCI-60 one-dose screen, 48 h (100 = growth as untreated, 0 = no growth, -100 = all killed)
[1] = tested on: HCT-15 colon; conditions: 10 µM unless noted
[2] = tested on: HT29 colon; conditions: 10 µM unless noted
[3] = tested on: SNB-75 CNS; conditions: 10 µM unless noted
[4] = tested on: SNB-19 CNS; conditions: 10 µM unless noted
[5] = tested on: U251 CNS; conditions: 10 µM unless noted
[6] = tested on: PC-3 prostate; conditions: 10 µM unless noted
[7] = tested on: SK-MEL-5 melanoma; conditions: 10 µM unless noted
[8] = tested on: UACC-62 melanoma; conditions: 10 µM unless noted
[9] = tested on: LOX IMVI melanoma; conditions: 10 µM
[10] = tested on: SK-MEL-28 melanoma; conditions: 10 µM unless noted

Measured: growth

CC(=O)N(C)N=Nc1ccc(C)cc1
inactive: [1] 107% | [2] 116% | [3] 93.2% | [4] 101% | [5] 106% | [6] 97.7% | [7] 103% | [8] 101% | [9] 98.1% | [10] 116%

CC(CCC#N)(CCC#N)C(=O)c1ccccc1
inactive: [1] 100% | [2] 103% | [3] 96.7% | [4] 102% | [5] 109% | [6] 87.8% | [7] 109% | [8] 104% | [9] 100% | [10] 119%

O=C(OC1CCCC1)c1ccccc1Cl
inactive: [1] 111% | [2] 105% | [3] 90.3% | [4] 105% | [5] 101% | [6] 95.7% | [7] 108% | [8] 99.2% | [9] 97% | [10] 107%

COc1ccc(-c2csc(NC(=O)Nc3nc(-c4ccc(OC)cc4)cs3)n2)cc1
inactive: [1] 86.5% | [2] 104% | [3] 99.2% | [4] 96.6% | [5] 79.5% | [6] 67.4% | [7] 29.3% | [8] 81.3% | [9] 83.6% | [10] 99%

CCOc1ccc(C(=O)NCC(C)C)cc1
inactive: [1] 103% | [2] 106% | [3] 81.8% | [4] 99.3% | [5] 101% | [6] 98.1% | [7] 101% | [8] 101% | [9] 97.2% | [10] 106%

CC(C)C(C)(C)C(=O)C(C)(C)C(C)(C)C
inactive: [1] 96.9% | [2] 98.1% | [3] 109% | [4] 102% | [5] 92.9% | [6] 98.8% | [7] 101% | [8] 102% | [9] 93.3% | [10] 104%

CCNC(=O)OCCc1c2ccccc2nc2ccccc12
inactive: [1] 104% | [2] 103% | [3] 81.3% | [4] 111% | [5] 97% | [6] 43.9% | [7] 104% | [8] 99.1% | [9] 88.4% | [10] 97.7%

Cc1cc(=O)n(Nc2ccccc2)c(O)c1C#N
inactive: [1] 112% | [2] 105% | [3] 97.4% | [4] 103% | [5] 103% | [6] 99.4% | [7] 104% | [8] 103% | [9] 96.6% | [10] 111%

NNc1ncnc2c1ncn2C1OC(CO)C(O)C1O (stereo not given)
active: [2] 9.12%
inactive: [1] 11.2% | [3] 94.2% | [4] 57.8% | [5] 39.7% | [6] 32.3% | [7] 88.4% | [8] 60.5% | [9] 32.6% | [10] 88.8%

Nc1cc(N)ncn1
inactive: [1] 102% | [2] 104% | [3] 88.9% | [4] 96.1% | [5] 104% | [6] 97.7% | [7] 98.3% | [8] 99.6% | [9] 98.4% | [10] 98.9%

O=S(=O)(O)c1cccc2cccnc12
inactive: [1] 117% | [2] 122% | [3] 98.2% | [4] 106% | [5] 113% | [6] 86.8% | [7] 107% | [8] 109% | [9] 107% | [10] 97.3%

CC(C)OCC(CCl)OC(=O)Nc1ccccc1 (stereo not given)
inactive: [1] 108% | [2] 102% | [3] 92.2% | [4] 105% | [5] 97.2% | [6] 98.8% | [7] 101% | [8] 101% | [9] 97% | [10] 111%

OCC(O)COc1ccc(Cl)cc1Cl (stereo not given)
inactive: [1] 105% | [2] 93.9% | [3] 85.8% | [4] 93.3% | [5] 89.3% | [6] 97.3% | [7] 109% | [8] 96.6% | [9] 111% | [10] 96.5%

COc1ccc(NNS(=O)(=O)O)cc1
inactive: [1] 101% | [2] 99.9% | [3] 83.2% | [4] 98.1% | [5] 98% | [6] 86.1% | [7] 102% | [8] 96.7% | [9] 99.7% | [10] 107%

NC(=S)N/N=C/c1ccc(OC(=O)COc2ccc(Cl)cc2)cn1
active: [8] 8.53%
inactive: [1] 70.6% | [2] 79.3% | [3] 44.9% | [4] 72.9% | [5] 32.6% | [6] 64.3% | [7] 30.7% | [9] 23.8% | [10] 76.5%

Cc1ccc(O)c(N)c1
inactive: [1] 106% | [2] 112% | [3] 87.7% | [4] 101% | [5] 103% | [6] 94.7% | [7] 103% | [8] 81.5% | [9] 105% | [10] 122%

S=C(Sc1ccc(Cl)cc1)Sc1ccc(Cl)cc1
inactive: [3] 46% | [4] 83.9% | [7] 65.9%
active: [1] 3.17% | [2] 4.96% | [5] -43% | [6] 9.49% | [8] -47% | [9] -100% | [10] -64.2%

Cc1ccc(S(N)(=O)=O)cc1Cl
inactive: [1] 104% | [2] 104% | [3] 91.8% | [4] 107% | [5] 103% | [6] 99.3% | [7] 103% | [8] 105% | [9] 114% | [10] 108%

CCCCCCCCCCCCCCCCOc1ccccc1NC(=O)CC(C)=O
inactive: [1] 113% | [2] 97.9% | [3] 93.2% | [4] 104% | [5] 99.3% | [6] 75.4% | [7] 96.2% | [8] 78.7% | [9] 107% | [10] 103%

O=S(=O)(O)c1ccc(O)c(C2CCCCC2)c1
inactive: [1] 96.6% | [2] 98.6% | [3] 77.2% | [4] 104% | [5] 96.6% | [6] 98.5% | [7] 101% | [8] 109% | [9] 105% | [10] 110%

O=C(O)c1ccc(OCc2ccccc2)cc1
inactive: [1] 109% | [2] 100% | [3] 87.8% | [4] 95% | [5] 93.7% | [6] 90.4% | [7] 96.2% | [8] 95.6% | [9] 98.3% | [10] 101%

CSc1nc2[nH]ncc2c(=O)[nH]1
inactive: [1] 99.7% | [2] 107% | [3] 103% | [4] 103% | [5] 103% | [6] 107% | [7] 92.8% | [8] 107% | [9] 97.2% | [10] 106%

CCOc1ccncc1[N+](=O)[O-]
inactive: [1] 110% | [2] 107% | [3] 101% | [4] 125% | [5] 96.9% | [6] 106% | [7] 106% | [8] 100% | [9] 99.6% | [10] 102%

CC(=O)OC/C(C)=C\CC(C)COC(C)=O (stereo not given)
inactive: [1] 98.8% | [2] 113% | [3] 81.5% | [4] 94.9% | [5] 101% | [6] 93.9% | [7] 104% | [8] 101% | [9] 98.8% | [10] 94.6%

CC12CCC3c4ccc(O)cc4CCC3C1CCC2=O (stereo not given)
inactive: [1] 101% | [2] 96.4% | [3] 93.4% | [4] 98.2% | [5] 101% | [6] 85.3% | [7] 101% | [8] 94.6% | [9] 103% | [10] 106%

Oc1cc(O)c2c(c1)O[C@H](c1ccc(O)c(O)c1)[C@@H](O)C2
inactive: [1] 100% | [2] 97.5% | [3] 83.6% | [4] 101% | [5] 97.9% | [6] 93.3% | [7] 104% | [8] 106% | [9] 100% | [10] 110%

CC(=O)OC(C)c1cccc(C#N)c1 (stereo not given)
inactive: [1] 105% | [2] 104% | [3] 89.7% | [4] 105% | [5] 99% | [6] 96.4% | [7] 99.1% | [8] 104% | [9] 101% | [10] 114%

Cc1ccc([N+](=O)[O-])c(C)n1
inactive: [1] 97.9% | [2] 108% | [3] 77.8% | [4] 105% | [5] 102% | [6] 89.7% | [7] 114% | [8] 107% | [9] 103% | [10] 99.6%

O=C(NC(=S)N1CC=CCC1)c1ccccc1
inactive: [1] 102% | [2] 100% | [3] 111% | [4] 105% | [5] 104% | [6] 98.5% | [7] 104% | [8] 107% | [9] 107% | [10] 115%

Oc1ccc(N=Cc2ccc(OCc3ccccc3)cc2)cc1
inactive: [1] 96.6% | [2] 109% | [3] 92.1% | [4] 91.3% | [5] 102% | [6] 92.5% | [7] 92.2% | [8] 88.6% | [9] 100% | [10] 106%
